Screening results deposited in PubChem BioAssay by National Center for Advancing Translational Sciences (NCATS).
Pf growth 48h = Primary qHTS for delayed death inhibitors of the malarial parasite plastid, 48 hour incubation. P. falciparum luciferase growth in erythrocytes, 48 h. Potency, µM (series often up to 28.7 µM), most hits filed as inhibitors. hit rate 5.9% among 310,000. AID 504832, 2011
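Luminescence readout; reporter = integrated firefly luciferase in P. falciparum. RBC culture at 2% hematocrit, 0.1% parasitemia final, 37 C/5% CO2; decreased signal taken as growth inhibition.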
HCV inhibitor = qHTS Assay for Inhibitors of Hepatitis C Virus (HCV). Huh7.5.1 HCVcc-Cre infection, luciferase reporter, 44 h. Potency, µM (doses to about 41.8 µM), most hits filed as inhibitors. hit rate 3.4% among 340,000
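Seed cells (1,000/well) for 4 h; treat with compound and infect with HCVcc-Cre, moi about 0.5. Incubate 44 h, then detect luciferase activity.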
HCMV inh = qHTS Assay for inhibitors of the human cytomegalovirus (HCMV); HFF cells, HCMV-luciferase reporter, 72 h; active compounds read low; activity change, negative = inhibition, % at 57.5 µM; hit rate 4.5% among 410,000; AID 1259415, 2018; in the data active means activity change below about -60%; inconclusive means no clear call, values can overlap the other calls; inactive means above about -39%
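Cell-based, HFFs, 1000 cells/well, 16 h 37C; cpds in DMSO + HCMV-luc, MOI 1 PFU/cell; 72 h 37C; OneGlo luminescence after 5 min RT; norm. to buffer vs Salinomycin 10uM.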
Pf growth 96h = Primary qHTS for delayed death inhibitors of the malarial parasite plastid, 96 hour incubation. P. falciparum luciferase reporter growth, 96 h. Potency, µM (top dose mostly 28.7 µM), hits mostly inhibitors. hit rate 6.9% among 320,000. AID 504834, 2011
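Compounds incubated with erythrocytes infected by luciferase-expressing P. falciparum (2% hematocrit, 0.05% parasitemia final) for 96 hours, 37 C in 5% CO2. Growth inhibition scored as decreased luciferase luminescence.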
Each line names hits and unclear results; the compound was inactive in the other large screens. Rows were chosen to be rich in hits. Some 13% of all compounds tested hit in one or more screens of this group. Unless noted, the call rests on the fitted dose curve; in most records, active means well fitted inhibition curve with a large enough effect; inconclusive means small, poorly fitted or top-dose-only effect, or another doubt; inactive means no such curve, though single readings can be large or run the other way.

CCN(C(=O)CSc1nc2ccccc2c(=O)n1Cc1ccc(C)cc1)C1CCS(=O)(=O)C1 (configuration not stated)	Pf growth 96h inconclusive
O=C(CSc1cccc[n+]1[O-])c1cc2ccccc2o1	Pf growth 96h 4.15µM (no result: Pf growth 48h, HCMV inh)
CC1CCN(S(=O)(=O)c2ccc3c(ccc(=O)n3CC(=O)NCc3ccccc3)c2)CC1	none (no result: Pf growth 48h, HCV inhibitor, Pf growth 96h)
O=C(CN1C(=O)COc2ccc(S(=O)(=O)N3CCCC3)cc21)N1CCN(c2ccc(F)cc2)CC1	none (no result: Pf growth 48h, HCV inhibitor, Pf growth 96h)
O=C(Nc1cccnc1Cl)C1CCCN(c2ncnc3c2nc2n3CCCCC2)C1 (configuration not stated)	Pf growth 96h 12µM
CCOc1ccc(-n2c(-c3ccc(OC)cc3)c[n+]3c2CCCCC3)cc1	Pf growth 48h 0.738µM, HCV inhibitor 7.94µM, HCMV inh -98.6, Pf growth 96h inconclusive
Cc1ccc(C(=O)NCCC2=CCCCC2)cc1S(=O)(=O)N1CCCCC1	Pf growth 48h 11.7µM, HCV inhibitor inconclusive, Pf growth 96h 4.65µM
COc1ccccc1NC(=O)COC(=O)c1cc([N+](=O)[O-])ccc1N1CCCC1	Pf growth 48h inconclusive, HCV inhibitor 13µM, Pf growth 96h inconclusive
CCOC(=O)C(=N/O)/C(C)=N/NC(=O)C(=O)Nc1ccc(Cl)cc1	HCV inhibitor 11.2µM
Cc1ccc(S(=O)(=O)N2CCN(C)CC2)cc1[N+](=O)[O-]	none
Clc1nc(Nc2ccc(N3CCOCC3)cc2)c2ccccc2n1	HCV inhibitor inconclusive, HCMV inh -72
CCOC(=O)c1c(S(=O)(=O)N2CCCC(C(=O)Nc3ccc(C)cc3C)C2)c(C)n(CC)c1C (configuration not stated)	none (no result: Pf growth 48h, HCV inhibitor, Pf growth 96h)
CC(C)CNc1nc(NC(C)(C)C)nc(Oc2ccc(=O)n(-c3ccccc3)n2)n1	none (no result: Pf growth 48h, HCV inhibitor, Pf growth 96h)
O=C(CCc1nc2ccccc2[nH]1)Nc1ccccc1	none
CC1CCN(C(=O)C(=O)c2cn(CC(=O)N3CCCCCC3)c3ccccc23)CC1	Pf growth 48h inconclusive, Pf growth 96h inconclusive
CC(C)(C)C(=O)N(Cc1nc2ccccc2c(=O)[nH]1)Cc1cccs1	Pf growth 96h 12µM
Cc1ccc(CCNC(=O)C2CCCN(c3ncnc4c3nc3n4CCCCC3)C2)cc1 (configuration not stated)	Pf growth 48h inconclusive
CCOC(=O)c1cc(S(=O)(=O)N2CCN(c3ccc(OC)cc3)CC2)[nH]n1	HCMV inh -112 (no result: Pf growth 48h, HCV inhibitor, Pf growth 96h)
CCN(CC)S(=O)(=O)c1cccc(C(=O)Nc2nc3cc4c(cc3s2)OCCO4)c1	HCV inhibitor 2.24µM, HCMV inh -98.3 (no result: Pf growth 48h)
COc1ccc2c(c1)c1c(c(=O)n(-c3ccccc3C)c(=O)n1CC(=O)Nc1c(C)cccc1C)n2C	none (no result: Pf growth 48h, HCV inhibitor, Pf growth 96h)
COc1cc(C2C(=O)N(C3CCCCC3)CC(=O)N2CCc2ccccc2)ccc1OC(C)C (configuration not stated)	none (no result: Pf growth 48h, HCV inhibitor, Pf growth 96h)
COc1ccc(CC(=O)Nc2c3c(nn2-c2cccc(C)c2C)CS(=O)C3)cc1 (configuration not stated)	Pf growth 96h inconclusive
COc1ccc(-c2cc(C)no2)cc1S(=O)(=O)Nc1cccc(CN2CCCC2)c1	Pf growth 48h 15µM
O=C(CN1CCCC1c1cccs1)Nc1cccc(S(=O)(=O)N2CCCC2)c1 (configuration not stated)	Pf growth 48h inconclusive, HCV inhibitor 10µM, Pf growth 96h inconclusive
O=c1ccc(-c2ccc(S(=O)(=O)NCC3CCN(Cc4ccccc4F)CC3)s2)n[nH]1	Pf growth 48h inconclusive, Pf growth 96h 2.94µM
COc1ccc(Cl)cc1NC(=O)CN1C(=O)CSc2ccc(S(=O)(=O)N3CCCC3)cc21	none (no result: Pf growth 48h, HCV inhibitor, Pf growth 96h)
COc1cc(Cl)c(C)cc1NC(=O)CC1Oc2ccccc2NC1=O (configuration not stated)	none (no result: Pf growth 48h, HCV inhibitor, Pf growth 96h)
CCN1C(=O)/C(=C\c2cn(-c3ccccc3)nc2-c2cccnc2)SC1=S	Pf growth 48h 11.7µM, Pf growth 96h inconclusive
COc1cc(C(=O)NCCCN2CCCC2=O)cc(Br)c1OCc1ccccc1	Pf growth 48h 9.28µM, HCV inhibitor inconclusive, Pf growth 96h inconclusive
Cc1cc(C)c(S(=O)(=O)NCCc2cc3cc(C)c(C)cc3[nH]c2=O)c(C)c1	none (no result: Pf growth 48h, HCV inhibitor, Pf growth 96h)
CCOC(=O)N1CCN(S(=O)(=O)N2CCCC(C(=O)NCc3ccc(F)cc3)C2)CC1 (configuration not stated)	Pf growth 96h inconclusive
COc1ccccc1OCC(=O)NCC1(N(C)C)CCCCC1	none (no result: Pf growth 48h, HCV inhibitor, Pf growth 96h)
C/C=C/C(=O)OCC(=O)Nc1ccc(SC(F)F)cc1	HCMV inh -76
O=C(O)C1C2C=CC(C2)C1C(=O)OCc1ccccc1 (configuration not stated)	Pf growth 96h 9.3µM
Cc1ccc(Nc2cc(C)nn2-c2nc(C)cc(=O)[nH]2)cc1	Pf growth 48h inconclusive, HCV inhibitor inconclusive (no result: HCMV inh)
CC1CCc2nn(CC(=O)Nc3ccccc3Cl)cc2C1 (configuration not stated)	none (no result: Pf growth 48h, HCV inhibitor, Pf growth 96h)
